Reference: the OligoGym collection

What follows are sequences tested against GABRP (assay: pooled miR-30 sensor sort-seq; sequence = guide strand). Conditions: shRNA.

Question: For TTCATTGTCAAGTCACTGTAGT, which sensor-assay potency score (higher = more potent) is on record?
Answer: 0.147

Question: TACATCATTATCTTGTCCTGTT was tested. Which sensor-assay potency score (higher = more potent) did it give?
Answer: 0.716

Question: Which sensor-assay potency score (higher = more potent) does the source give for TTTCATTGTCAAGTCACTGTAG here?
Answer: 0.714

Question: TAGTGATCAACATTACTGGGGT was tested. Which sensor-assay potency score (higher = more potent) did it give?
Answer: 0.2

Question: For TTTGAATTGTGAAATAATCAAC, which sensor-assay potency score (higher = more potent) is on record?
Answer: -1.06

Question: How did the sensor-assay potency score (higher = more potent) turn out when ATAGTGATCAACATTACTGGGG was run?
Answer: 0.527

Question: For ACAAACTTGAACTTGTCGCTGG, which sensor-assay potency score (higher = more potent) is on record?
Answer: 0.62

Question: With AAACTTGAACTTGTCGCTGGTT as the sequence, how does the sensor-assay potency score (higher = more potent) read?
Answer: 0.218

Question: Which sensor-assay potency score (higher = more potent) does the source give for TTGCCTTCAAACACCAGCCGCT here?
Answer: 0.206

Question: Which sensor-assay potency score (higher = more potent) does the source give for TTACTCTCTGAAATGCTAGAGA here?
Answer: -0.589

Question: How did the sensor-assay potency score (higher = more potent) turn out when TTACATCATTATCTTGTCCTGT was run?
Answer: 0.386

Question: Which sensor-assay potency score (higher = more potent) does the source give for TTACATGCAACAGTTGTCGTGA here?
Answer: 0.789

Question: TTGATGATATTAGTAATACTGA was tested. Which sensor-assay potency score (higher = more potent) did it give?
Answer: -0.994

Question: TAGTGTAATTTCCTGTCTCCTG was tested. Which sensor-assay potency score (higher = more potent) did it give?
Answer: -0.339

Question: Which sensor-assay potency score (higher = more potent) does the source give for TCAAACTGTAAGACCAATCTAG here?
Answer: 0.125

Question: With AACTTGAACTTGTCGCTGGTTT as the sequence, how does the sensor-assay potency score (higher = more potent) read?
Answer: -0.459

Question: With TTCTCGGAAGACAAACTTGAAC as the sequence, how does the sensor-assay potency score (higher = more potent) read?
Answer: -1.47

Question: TAGTAATACTGACTTCTTCTAC was tested. Which sensor-assay potency score (higher = more potent) did it give?
Answer: -0.185

What follows are sequences tested against GALE in the same assay as above. Conditions: shRNA.

Question: ATCCTCACACATCCTGTCCAGC was tested. Which sensor-assay potency score (higher = more potent) did it give?
Answer: -0.56

Question: For TACTTTTTGAAGAGACGCTGTA, which sensor-assay potency score (higher = more potent) is on record?
Answer: -0.402

Question: Which sensor-assay potency score (higher = more potent) does the source give for TACACAGTGGCTGAGCTGCTGA here?
Answer: -1.04

Question: How did the sensor-assay potency score (higher = more potent) turn out when TGAAGAACTTGGACTTGCCGTA was run?
Answer: -0.185

Question: With AACACCAGGTTCTTCACCCCGT as the sequence, how does the sensor-assay potency score (higher = more potent) read?
Answer: -0.43

Question: For TCGATGAAGAACTTGGACTTGC, which sensor-assay potency score (higher = more potent) is on record?
Answer: -0.0111

Question: For TTTTGAAGAGACGCTGTAGGGC, which sensor-assay potency score (higher = more potent) is on record?
Answer: 0.205

Question: AATAGCGCAGCAGCACTGCGTT was tested. Which sensor-assay potency score (higher = more potent) did it give?
Answer: -1.17

Question: With TTTATTTTTAAATACTTTGGAA as the sequence, how does the sensor-assay potency score (higher = more potent) read?
Answer: -0.203

Question: How did the sensor-assay potency score (higher = more potent) turn out when TTCCTCGATGAAGAACTTGGAC was run?
Answer: -0.651

Question: How did the sensor-assay potency score (higher = more potent) turn out when TTGTACGGGATCTTCTTCCCAG was run?
Answer: 0.364

Question: For TGGATGACCGCCATAAAGCTGT, which sensor-assay potency score (higher = more potent) is on record?
Answer: -0.62

Question: TAACTCTGTAATAATCCAGAGG was tested. Which sensor-assay potency score (higher = more potent) did it give?
Answer: -0.909

Question: Which sensor-assay potency score (higher = more potent) does the source give for TAAGGCTGCAATGTGGCCCTTG here?
Answer: 0.223

Question: Which sensor-assay potency score (higher = more potent) does the source give for TCTGTGTCATAGTCATTGCCAA here?
Answer: -0.861

Question: With TGAAATAGCGCAGCAGCACTGC as the sequence, how does the sensor-assay potency score (higher = more potent) read?
Answer: -0.836

Question: ATGAAGAACTTGGACTTGCCGT was tested. Which sensor-assay potency score (higher = more potent) did it give?
Answer: -1.09

Question: With TCTGTAATAATCCAGAGGCTTC as the sequence, how does the sensor-assay potency score (higher = more potent) read?
Answer: -1.35

Question: TCACACATCCTGTCCAGCCCTA was tested. Which sensor-assay potency score (higher = more potent) did it give?
Answer: -0.0923

Question: With TCAAACTCCACAGAGCGGCCTG as the sequence, how does the sensor-assay potency score (higher = more potent) read?
Answer: -0.0381

Question: With TTCCAAGTCTTGTCTGCCTGGC as the sequence, how does the sensor-assay potency score (higher = more potent) read?
Answer: -0.133

Question: TTCTGCTTCTGCCAGCGCCAGA was tested. Which sensor-assay potency score (higher = more potent) did it give?
Answer: -1.44
